# Assay results: PMC11006913
# Biological target: MSX2 (Homo sapiens, UniProt P35548 130-214, R199I)
# Test: PBM; 200 nM protein, PBS
# Settings: dsDNA, one strand shown
# Chain of MSX2 (Homo sapiens, UniProt P35548 130-214, R199I) (P35548 130-214 R199I): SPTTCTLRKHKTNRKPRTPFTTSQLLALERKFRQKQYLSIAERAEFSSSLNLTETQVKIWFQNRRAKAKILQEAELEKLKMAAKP
row,Sequence,binding signal
1,CTGGCGTC,"9.45 upbm affinity estimate (log intensity, higher = more binding, comparable within an allelic series)"
2,CCGCAGCC,"9.47 upbm affinity estimate (log intensity, higher = more binding, comparable within an allelic series)"
3,GCGCGGCA,"9.56 upbm affinity estimate (log intensity, higher = more binding, comparable within an allelic series)"

# Biological target: HOXD13 (Homo sapiens, UniProt P35453 263-343, T313R)
# Sequence (P35453 263-343 T313R): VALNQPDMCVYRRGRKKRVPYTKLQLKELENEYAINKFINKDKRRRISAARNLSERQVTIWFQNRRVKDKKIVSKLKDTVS
# Test: PBM; 200 nM protein, PBS
# Settings: dsDNA, one strand shown
row,Sequence,binding signal
1,TATAAATA,"10.8 upbm affinity estimate (log intensity, higher = more binding, comparable within an allelic series)"
2,GCAGGCCC,"9.4 upbm affinity estimate (log intensity, higher = more binding, comparable within an allelic series)"
3,CCGCAGCC,"9.38 upbm affinity estimate (log intensity, higher = more binding, comparable within an allelic series)"
4,AGCCCCGG,"9.53 upbm affinity estimate (log intensity, higher = more binding, comparable within an allelic series)"
5,CTGCCGGC,"9.44 upbm affinity estimate (log intensity, higher = more binding, comparable within an allelic series)"

# Biological target: PITX2 (Homo sapiens, UniProt Q99697 72-157)
# Test: PBM; 200 nM protein, PBS
# Settings: dsDNA, one strand shown
row,Sequence,binding signal
1,GCAGGCCC,"7.9 upbm affinity estimate (log intensity, higher = more binding, comparable within an allelic series)"
2,CGGGCAAC,"7.85 upbm affinity estimate (log intensity, higher = more binding, comparable within an allelic series)"
3,CTTGGCGC,"7.94 upbm affinity estimate (log intensity, higher = more binding, comparable within an allelic series)"
4,CCCGCAAG,"7.91 upbm affinity estimate (log intensity, higher = more binding, comparable within an allelic series)"

# Biological target: HOXA2 (Homo sapiens, UniProt O43364 129-215, R185K)
# Sequence (O43364 129-215 R185K): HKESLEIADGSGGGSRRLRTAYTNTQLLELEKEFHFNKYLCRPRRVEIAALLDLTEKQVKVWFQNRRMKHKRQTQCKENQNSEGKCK
# Test: PBM; 200 nM protein, PBS
# Settings: dsDNA, one strand shown
row,Sequence,binding signal
1,CGCCGGAC,"10.4 upbm affinity estimate (log intensity, higher = more binding, comparable within an allelic series)"
2,CTCAGGCC,"10.3 upbm affinity estimate (log intensity, higher = more binding, comparable within an allelic series)"
3,GCGCGGCA,"10.3 upbm affinity estimate (log intensity, higher = more binding, comparable within an allelic series)"
4,GAACCGGC,"10.2 upbm affinity estimate (log intensity, higher = more binding, comparable within an allelic series)"
5,CGCGCCCC,"10.1 upbm affinity estimate (log intensity, higher = more binding, comparable within an allelic series)"

# Biological target: HOXD13 (Homo sapiens, UniProt P35453 263-343)
# Sequence (P35453 263-343): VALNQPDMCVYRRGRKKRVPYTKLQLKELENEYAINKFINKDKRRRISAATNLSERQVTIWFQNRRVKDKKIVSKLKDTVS
# Test: PBM; 200 nM protein, PBS
# Settings: dsDNA, one strand shown
row,Sequence,binding signal
1,GCAGGCCC,"9.64 upbm affinity estimate (log intensity, higher = more binding, comparable within an allelic series)"
2,CCGCAGCC,"9.33 upbm affinity estimate (log intensity, higher = more binding, comparable within an allelic series)"
3,AGCCCCGG,"9.4 upbm affinity estimate (log intensity, higher = more binding, comparable within an allelic series)"
4,CTGCCGGC,"9.54 upbm affinity estimate (log intensity, higher = more binding, comparable within an allelic series)"

# Biological target: MSX2 (Homo sapiens, UniProt P35548 130-214)
# Sequence (P35548 130-214): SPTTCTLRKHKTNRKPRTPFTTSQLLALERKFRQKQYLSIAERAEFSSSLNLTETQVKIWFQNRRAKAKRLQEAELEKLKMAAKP
# Test: PBM; 200 nM protein, PBS
# Settings: dsDNA, one strand shown
row,Sequence,binding signal
1,CCGTGAGG,"9.11 upbm affinity estimate (log intensity, higher = more binding, comparable within an allelic series)"
2,CCTGCTCG,"9.58 upbm affinity estimate (log intensity, higher = more binding, comparable within an allelic series)"
3,ACCGGGGA,"9.39 upbm affinity estimate (log intensity, higher = more binding, comparable within an allelic series)"
4,CTGGCGTC,"9.51 upbm affinity estimate (log intensity, higher = more binding, comparable within an allelic series)"
5,CCGCAGCC,"9.43 upbm affinity estimate (log intensity, higher = more binding, comparable within an allelic series)"
6,GCGCGGCA,"9.62 upbm affinity estimate (log intensity, higher = more binding, comparable within an allelic series)"

# Biological target: VAX1 (Homo sapiens, UniProt Q5SQQ9 86-172)
# Sequence (Q5SQQ9 86-172): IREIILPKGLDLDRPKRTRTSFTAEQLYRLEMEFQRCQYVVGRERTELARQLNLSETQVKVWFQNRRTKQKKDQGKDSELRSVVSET
# Test: PBM; 200 nM protein, PBS
# Settings: dsDNA, one strand shown
row,Sequence,binding signal
1,CCGGACGC,"7.11 upbm affinity estimate (log intensity, higher = more binding, comparable within an allelic series)"
2,CTTGGGCC,"6.94 upbm affinity estimate (log intensity, higher = more binding, comparable within an allelic series)"
3,CGCCCAGA,"7.13 upbm affinity estimate (log intensity, higher = more binding, comparable within an allelic series)"
4,CGCGCCCC,"7.05 upbm affinity estimate (log intensity, higher = more binding, comparable within an allelic series)"

# Biological target: HOXD13 (Homo sapiens, UniProt P35453 263-343, T313A)
# Sequence (P35453 263-343 T313A): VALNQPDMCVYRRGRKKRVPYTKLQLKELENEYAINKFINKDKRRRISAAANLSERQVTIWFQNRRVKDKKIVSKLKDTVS
# Test: PBM; 200 nM protein, PBS
# Settings: dsDNA, one strand shown
row,Sequence,binding signal
1,GCAGGCCC,"9.61 upbm affinity estimate (log intensity, higher = more binding, comparable within an allelic series)"
2,CCGCAGCC,"9.43 upbm affinity estimate (log intensity, higher = more binding, comparable within an allelic series)"
3,AGCCCCGG,"9.76 upbm affinity estimate (log intensity, higher = more binding, comparable within an allelic series)"
4,CTGCCGGC,"9.67 upbm affinity estimate (log intensity, higher = more binding, comparable within an allelic series)"

# Biological target: HOXB9 (Homo sapiens, UniProt P17482 171-250, R186Q)
# Sequence (P17482 171-250 R186Q): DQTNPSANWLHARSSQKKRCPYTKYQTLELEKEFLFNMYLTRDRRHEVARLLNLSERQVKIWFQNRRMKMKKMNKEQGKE
# Test: PBM; 200 nM protein, PBS
# Settings: dsDNA, one strand shown
row,Sequence,binding signal
1,CCGTGAGG,"8.2 upbm affinity estimate (log intensity, higher = more binding, comparable within an allelic series)"
2,GACATAAA,"11.3 upbm affinity estimate (log intensity, higher = more binding, comparable within an allelic series)"
3,CCACGTCG,"8.57 upbm affinity estimate (log intensity, higher = more binding, comparable within an allelic series)"
4,CACGCCTC,"8.39 upbm affinity estimate (log intensity, higher = more binding, comparable within an allelic series)"
5,TATAAATA,"10.8 upbm affinity estimate (log intensity, higher = more binding, comparable within an allelic series)"
6,CCGGACGC,"8.59 upbm affinity estimate (log intensity, higher = more binding, comparable within an allelic series)"
7,GCAGGCCC,"8.26 upbm affinity estimate (log intensity, higher = more binding, comparable within an allelic series)"
8,GGAGCTAC,"8.53 upbm affinity estimate (log intensity, higher = more binding, comparable within an allelic series)"
9,CCAGACCG,"8.43 upbm affinity estimate (log intensity, higher = more binding, comparable within an allelic series)"
10,CTTGGGCC,"8.33 upbm affinity estimate (log intensity, higher = more binding, comparable within an allelic series)"
11,CCGATCGG,"8.57 upbm affinity estimate (log intensity, higher = more binding, comparable within an allelic series)"
12,CGTGGACC,"8.63 upbm affinity estimate (log intensity, higher = more binding, comparable within an allelic series)"
13,CCTGCTCG,"8.42 upbm affinity estimate (log intensity, higher = more binding, comparable within an allelic series)"
14,CTCGACCA,"8.38 upbm affinity estimate (log intensity, higher = more binding, comparable within an allelic series)"
15,ACCGGGGA,"8.23 upbm affinity estimate (log intensity, higher = more binding, comparable within an allelic series)"
16,AGCATCCG,"8.71 upbm affinity estimate (log intensity, higher = more binding, comparable within an allelic series)"
17,CCCGTCTC,"8.4 upbm affinity estimate (log intensity, higher = more binding, comparable within an allelic series)"
18,CTGGCGTC,"8.34 upbm affinity estimate (log intensity, higher = more binding, comparable within an allelic series)"
19,CCGCAGCC,"8.47 upbm affinity estimate (log intensity, higher = more binding, comparable within an allelic series)"

row,Sequence,binding signal
1,CGCTACCG,"8.56 upbm affinity estimate (log intensity, higher = more binding, comparable within an allelic series)"
2,ATAAATGA,"10.8 upbm affinity estimate (log intensity, higher = more binding, comparable within an allelic series)"
3,GCGGGTGA,"8.62 upbm affinity estimate (log intensity, higher = more binding, comparable within an allelic series)"
4,AGGGCGTG,"8.53 upbm affinity estimate (log intensity, higher = more binding, comparable within an allelic series)"
5,CGCCCAGA,"8.62 upbm affinity estimate (log intensity, higher = more binding, comparable within an allelic series)"
6,AGCCCCGG,"8.53 upbm affinity estimate (log intensity, higher = more binding, comparable within an allelic series)"
7,CCTAGCCG,"8.65 upbm affinity estimate (log intensity, higher = more binding, comparable within an allelic series)"
8,GACTGACC,"8.7 upbm affinity estimate (log intensity, higher = more binding, comparable within an allelic series)"
9,CGGGCAAC,"8.68 upbm affinity estimate (log intensity, higher = more binding, comparable within an allelic series)"
10,CTTGGCGC,"8.21 upbm affinity estimate (log intensity, higher = more binding, comparable within an allelic series)"
11,CCCGCAAG,"8.51 upbm affinity estimate (log intensity, higher = more binding, comparable within an allelic series)"
12,CGCCGGAC,"8.52 upbm affinity estimate (log intensity, higher = more binding, comparable within an allelic series)"
13,CTCAGGCC,"8.4 upbm affinity estimate (log intensity, higher = more binding, comparable within an allelic series)"
14,GCGCGGCA,"8.56 upbm affinity estimate (log intensity, higher = more binding, comparable within an allelic series)"
15,GAACCGGC,"8.48 upbm affinity estimate (log intensity, higher = more binding, comparable within an allelic series)"
16,CTGCCGGC,"8.68 upbm affinity estimate (log intensity, higher = more binding, comparable within an allelic series)"
17,CGCGCCCC,"8.34 upbm affinity estimate (log intensity, higher = more binding, comparable within an allelic series)"
18,CAGGGGCC,"8.25 upbm affinity estimate (log intensity, higher = more binding, comparable within an allelic series)"

# Biological target: MSX2 (Homo sapiens, UniProt P35548 130-214, F161Y)
# Sequence (P35548 130-214 F161Y): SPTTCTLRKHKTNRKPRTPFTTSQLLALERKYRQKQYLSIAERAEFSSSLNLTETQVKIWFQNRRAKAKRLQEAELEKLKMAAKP
# Test: PBM; 200 nM protein, PBS
# Settings: dsDNA, one strand shown
row,Sequence,binding signal
1,CCGTGAGG,"9.23 upbm affinity estimate (log intensity, higher = more binding, comparable within an allelic series)"
2,CCTGCTCG,"9.61 upbm affinity estimate (log intensity, higher = more binding, comparable within an allelic series)"
3,ACCGGGGA,"9.41 upbm affinity estimate (log intensity, higher = more binding, comparable within an allelic series)"
4,CTGGCGTC,"9.44 upbm affinity estimate (log intensity, higher = more binding, comparable within an allelic series)"
5,CCGCAGCC,"9.45 upbm affinity estimate (log intensity, higher = more binding, comparable within an allelic series)"
6,GCGCGGCA,"9.62 upbm affinity estimate (log intensity, higher = more binding, comparable within an allelic series)"

# Biological target: VAX1 (Homo sapiens, UniProt Q5SQQ9 86-172, T142I)
# Sequence (Q5SQQ9 86-172 T142I): as the sequence (Q5SQQ9 86-172) above, with T57I counted along it
# Test: PBM; 200 nM protein, PBS
# Settings: dsDNA, one strand shown
row,Sequence,binding signal
1,CCGGACGC,"7.2 upbm affinity estimate (log intensity, higher = more binding, comparable within an allelic series)"
2,CTTGGGCC,"7.04 upbm affinity estimate (log intensity, higher = more binding, comparable within an allelic series)"
3,CGCCCAGA,"7.22 upbm affinity estimate (log intensity, higher = more binding, comparable within an allelic series)"
4,CGCGCCCC,"6.95 upbm affinity estimate (log intensity, higher = more binding, comparable within an allelic series)"

# Biological target: HOXA2 (Homo sapiens, UniProt O43364 129-215, Y150S)
# Sequence (O43364 129-215 Y150S): as the sequence (O43364 129-215 R185K) above, with Y22S, K57R counted along it
# Test: PBM; 200 nM protein, PBS
# Settings: dsDNA, one strand shown
row,Sequence,binding signal
1,CGCCGGAC,"10.4 upbm affinity estimate (log intensity, higher = more binding, comparable within an allelic series)"
2,CTCAGGCC,"10.4 upbm affinity estimate (log intensity, higher = more binding, comparable within an allelic series)"
3,GCGCGGCA,"10.4 upbm affinity estimate (log intensity, higher = more binding, comparable within an allelic series)"
4,GAACCGGC,"10.4 upbm affinity estimate (log intensity, higher = more binding, comparable within an allelic series)"
5,CGCGCCCC,"10.2 upbm affinity estimate (log intensity, higher = more binding, comparable within an allelic series)"
